ATXN2 expr inh – Primary qHTS for Inhibitors of ATXN expression; HEK-293 ATXN2-luciferase reporter, luminescence, 24 h; Potency, µM (series often up to 57 µM), without a hit: at the highest dose activity change, negative = inhibition, hits mostly inhibitors; hit rate 0.72% among 360,000; note: potency is the fitted concentration of half-maximal effect; % is set by controls: 0 for no effect and ±100 for the full control effect; nearly all actives have a fitted effect of over 55% in size
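qHTS (up to 57 uM final) was run with 24 h compound exposure of reporter cells at 37 °C. Each well was multiplexed: SteadyGlo luminescence measured ATXN2-luciferase expression after a fluorogenic Gly-Phe-AFC viability readout (25 uM final).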
TGFb SMAD3 inh – qHTS for Inhibitors of TGF-b. Potency, µM (top dose mostly 46.1 µM), inactives show at the top dose activity, negative = inhibition, most hits filed as inhibitors. HepG2 CAGA-GFP TGF-b/SMAD3 reporter, GFP fluorescence, 18 h; TGF-beta stimulated, 500 pg/mL final. hit rate 1.2% among 410,000; note: potency is the fitted concentration of half-maximal effect; % is set by controls: 0 for no effect and ±100 for the full control effect; nearly all actives have a fitted effect of over 65% in size
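HEPG2 CAGA-GFP reporter cells (1000/well, DMEM with 1% FBS) received compounds, then recombinant TGF-beta at 500 pg/mL final for 18 hours at 37 degrees C. Per-cell GFP summed per well was normalised to unstimulated and stimulated DMSO controls before curve fitting.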
ATXN viability – Viability Counterscreen for Primary qHTS for Inhibitors of ATXN expression. AID 651635, 2014. Potency, µM (titrated, usually from 56.7 µM), hits mostly cytotoxic. S2 cells (HEK-293 line with an ATXN2-luciferase reporter) viability, CellTiter-Fluor protease fluorescence, 24 h. hit rate 0.49% among 400,000; note: potency is the fitted concentration of half-maximal effect; nearly all actives have a fitted effect of over 40% in size
IL-1B inflam inh – qHTS for Inhibitors of Inflammasome Signaling: IL-1-beta AlphaLISA Primary Screen; hit rate 4.7% among 360,000; THP-1 LPS/ATP IL-1B secretion, AlphaLISA, 16 h; active compounds read low; activity change, % at 57.5 µM; in the data active = activity change below about -50%; inconclusive = mostly about -30% to -49%; note: % is set by controls: 0 for no effect and ±100 for the full control effect
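THP-1 cells pretreated 1 hr with compounds (up to 57.5 uM final), then stimulated with LPS (250 ng/mL final) plus ATP (1.25 mM final); secreted IL-1B measured by AlphaLISA after 16 hr, decreased signal indicating inhibition.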
HepG2 tox – qHTS for Inhibitors of TGF-b: Cytotox Counterscreen. AID 588856, 2011. hit rate 0.76% among 410,000. HepG2 CAGA-GFP viability, ATP luminescence, 18 h. Potency, µM (doses to about 46.1 µM), without a hit: top-dose activity change, negative = cytotoxicity, most hits filed as cytotoxic; note: potency is the fitted concentration of half-maximal effect
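HepG2 CAGA-GFP cells (1000/well, DMEM with 1% FBS) received compound, then TGF-beta at 500 pg/mL final, and were incubated 18 hours at 37 degrees C. Viability was read by CellTiter-Glo luminescence. Media-only wells were set as complete cell-killing and DMSO as no toxicity.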
An asterisk follows results filed as active; i = inactive; ? = inconclusive; nt = no result shown; ! = repeats disagree. The list is not random: actives were taken first. Their share in the collection is about 5.7%. Unless noted, calls come from the whole dose curve; as a rule, active = well fitted curve in the direction sought with a large enough effect; inconclusive = small, poorly fitted or top-dose-only effect, or another doubt; inactive = no such curve, though single readings can be large; an effect the other way counts as inactive or inconclusive.

SMILES	ATXN2 expr inh	TGFb SMAD3 inh	ATXN viability	IL-1B inflam inh	HepG2 tox
COc1cc(Nc2nc(SCc3ccccc3F)nc3ccccc23)cc(OC)c1	nt	?	nt	nt	-31%
CCc1ccc(/C=C/C(=O)c2c(C)cc(C)[nH]c2=O)cc1	?	?	?	-120*	-62%
CCOc1ccc2nc(SCC3CC3(Cl)Cl)[nH]c2c1 (centres undefined)	24%	-24%	i	-62*	12%
CC1CCCN(S(=O)(=O)c2ccc(NC(=O)CN3CCCCC3)cc2)C1 (centres undefined)	-8%	-7%	i	-4	-9%
Oc1ccc(Br)cc1-c1cc(-c2ccccc2)n[nH]1	5%	0%	i	-2	-41%
Nc1ccc(-c2ncc(-c3ccccc3)o2)cc1	?	?	i	-59*	-41%
Cc1cc(N/N=C/c2ccc(O)cc2)c2cccc(C)c2n1	nt	?	?	?	18µM*
CCCn1c(SCc2nc(-c3ccccc3OCC)no2)nnc1-c1ccc(Cl)cc1	?	?	?	nt	-15%
COc1cccc2c1C(=O)/C(=C/c1ccc(N(C)C)cc1)C2	nt	-3%	nt	nt	-35%
COc1cc(NC(=O)C2CCN(S(=O)(=O)c3ccc4c(c3)oc(=O)n4C)CC2)cc(OC)c1	15%	-10%	i	nt	4%
CC(=O)N1c2ccc(S(=O)(=O)N(C)CC(=O)N(Cc3ccccc3)C(C)C)cc2CC1C (centres undefined)	-4%	4%	i	nt	-6%
CCNc1sc(S(C)(=O)=O)nc1S(=O)(=O)c1ccc(C)cc1	11%	3%	i	nt	-14%
CCOc1ccc(CCNC(c2nnc(-c3ccccc3)o2)c2ccccc2Cl)cc1OCC (centres undefined)	-29%	?	i	nt	-12%
O=C(CN1Cc2ccccc2OC(c2ccsc2)C1)NCc1ccc2c(c1)OCO2 (centres undefined)	nt	nt	i	nt	nt
C=CCn1c(O)c(N=O)c2cc(C)ccc21	4%	1%	i	-52*	-15%
c1ccc(-c2nc(-c3ccccn3)nc(-c3ccccn3)n2)nc1	?	-27%	?	-14	-44%
NC(=O)c1oc2ccccc2c1NC(=O)c1ccc(F)cc1	-6%	-19%	i	3	31%
COc1ccccc1CCn1cnc(C)c1CC(C)C	0%	nt	?	4	nt
Clc1cccc(CNCCCSc2nnnn2-c2ccccc2)c1	-6%	0%	i	nt	-50%
Cc1ccccc1C(=O)N1CCc2c(cnc(C)c2CNC(=O)CN2CCCCC2)C1	nt	nt	i	nt	nt
OCCNc1c2ccccc2nc2c(F)c(F)c(F)c(F)c12	7.5µM*	-25%	nt	-93*	11%
Cc1ccc(S(=O)(=O)N2C[C@H]3N(C(=O)OC(C)C)N(C(=O)OC(C)C)C[C@H](OC(=O)NCC4CCCCC4)[C@@]3(O)C2)cc1	-38%	?	32µM*	-17	-39%
Cc1sc(NC(=O)c2cccc(N3C(=O)CCC3=O)c2)nc1-c1ccccc1	4%	0%	i	-57*	-21%
O=C(Oc1cccc2c(O)cccc12)c1ccccc1	-21%	14µM*	?	-24	-116%
O=C(Nc1nc2c(s1)CCCC2)c1cc2n(n1)C(C(F)(F)F)CC(C1CC1)N2 (centres undefined)	33%	-8%	i	-60*	-11%
SMILES	ATXN2 expr inh	TGFb SMAD3 inh	ATXN viability	IL-1B inflam inh	HepG2 tox
CC(C)c1ccc2c(c1)CCC1C(C)(CN)CCCC21C (centres undefined)	35µM*	?	nt	-99*	11µM*
Cc1cccc(-c2nc3scc(CCNS(=O)(=O)c4ccc5c(c4)OCCO5)n3n2)c1	nt	?	nt	nt	-7%
CCc1ccc(OCC(=O)N(Cc2ccco2)Cc2ccccc2Cl)cc1	nt	nt	nt	nt	-32%
CCc1ccc2c(c1)/C(=C/C(=O)c1cccs1)C(=O)N2	?	?	nt	-106*	11µM*
CCOC(=O)c1sc2nccc(N(C)C)c2c1N=CN(C)C	7%	4%	i	-9	-14%
Cc1[nH]cnc1C[C@H]1CCc2c(C)c3ccccc3n2C1=O	nt	nt	i	nt	nt
CCC1Oc2ccc(C)cc2N(CC(=O)N(Cc2ccc(C)o2)C2CC(C)(C)NC(C)(C)C2)C1=O (centres undefined)	?	?	?	nt	13µM*
COc1cn(CC(=O)Nc2c(C)cc(C)cc2C)c(CN2CCCCC2)cc1=O	nt	1%	nt	nt	1%
COc1ccccc1NC(=O)N1c2ccccc2Sc2ccccc21	11%	?	i	nt	4%
O=[N+]([O-])c1cc2c(cc1[N+](=O)[O-])OCCOCCOCCOCCO2	-1%	4%	i	-86*	14%
CSCC[C@H](NC(=O)[C@H](Cc1ccc(OS(=O)(=O)O)cc1)NC(=O)[C@@H](N)CC(=O)O)C(=O)NCC(=O)N[C@@H](Cc1c[nH]c2ccccc12)C(=O)N[C@@H](CCSC)C(=O)N[C@@H](CC(=O)O)C(=O)N[C@@H](Cc1ccccc1)C(N)=O	nt	nt	i	nt	nt
CCC(=O)Nc1ccc2oc(-c3cccc(C)c3)nc2c1	34%	0%	i	-21	20µM*
COc1ccc(-n2sc3ccccc3c2=O)cc1	?	20µM*	nt	-106*	13µM*
N#CCCn1c2ccccc2c2nc3ccccc3nc21	2%	28%	i	-91*	-3%
COc1ccc(Br)cc1CNc1ccc(O)cc1	0%	?	i	-95*	13µM*
CS(=O)c1nc(-c2ccc(Br)cc2)cc(-c2ccccc2)c1C#N (centres undefined)	13µM*	-8%	20µM*	-70*	-7%
CCOC(=O)CSc1nnc(-c2c[nH]c3ccccc23)o1	-9%	-33%	i	-93*	-12%
COc1ccc(N(CC(C)C)S(=O)(=O)c2nnc(NC(=O)CC(C)C)s2)cc1	1%	0%	i	11	-4%
CCN(CC)CCOC(=O)c1ccc(NC(=O)c2cc3c(=O)n(CC)c4ccccc4c3s2)cc1	-1%	-3%	i	nt	-11%
CCOC(=O)/C(=C\c1cccnc1)C(=O)c1cc(C(C)=O)c(Nc2ccccc2)s1	3.5µM*	2.8µM*	4.5µM*	-103*	-89%
Cc1cc(N2CCC(C(=O)Nc3ccc(F)cc3)CC2)nc(-c2ccccc2)n1	-12%	?	i	-53*	-20%
COc1cc(CNc2ccc(N3CCCC3)cc2)cc(Cl)c1OC	?	?	i	?	-16%
O=C(NCc1ccccc1)[C@@H]1CCCN1C(=O)[C@@H]1CCCN1C(=O)c1cccs1	-1%	nt	i	-57*	nt
CC1CCC(C(=O)c2c(O)c3ccccc3oc2=O)CC1 (centres undefined)	-17%	-17%	i	-94*	-45%
COc1cc2c3c(cccc3c1)C(=O)N(CCN1CCCC1)C2=O	nt	14µM*	i	-10	19%

Compound activity from PubChem BioAssay.
